GSTO1 counter = counter-screen for RBBP9 inhibitors: inhibitors of human GSTO1 | recombinant GSTO1, activity-based probe fluorescence polarization | 300,000 tested, 1.1% active | inhibition, % at 5.96 µM | P78417;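 active = inhibition above the campaign mean inhibition plus 3 SD, cut at about 35% in these data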
Target sequence (P78417 whole entry, looked up): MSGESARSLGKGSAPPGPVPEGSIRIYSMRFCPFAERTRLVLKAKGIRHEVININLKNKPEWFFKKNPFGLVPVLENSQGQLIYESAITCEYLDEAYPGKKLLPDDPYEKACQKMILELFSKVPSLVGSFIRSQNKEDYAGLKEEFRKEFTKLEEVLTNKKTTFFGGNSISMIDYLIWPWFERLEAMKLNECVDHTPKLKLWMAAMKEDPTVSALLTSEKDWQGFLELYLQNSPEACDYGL
PME-1 inh = blocks human protein phosphatase methylesterase 1 | recombinant PME-1, FP-Rh probe fluorescence polarization | inhibition, % at 5.9 µM | 320,000 tested, 0.53% active;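 active = inhibition above the campaign mean of all compounds plus 3 SD, cut at about 26% in these data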;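 note: competitive labeling of PME-1 active site by serine hydrolase directed probe; inhibitors block probe labeling so polarization falls and inhibition rises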
Fam108B inh = blocks mouse Fam108B hydrolase in RBBP9 counter-screen | AID 1947 | inhibition, % at 9.51 µM | 300,000 tested, 0.33% active | recombinant Fam108B, FP-Rh probe fluorescence polarization;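 active = inhibition above the screen mean inhibition plus 3 SD, computed separately per campaign, cut at about 18% in these data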;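 note: inhibitors lower polarization as less probe binds the enzyme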
LYPLA2 counter = counter-screen for PME1 inhibitors: inhibitors of human LYPLA2. O95372. recombinant LYPLA2, FP-Rh probe fluorescence polarization. inhibition, % at 5.9 µM. 320,000 tested, 0.38% active;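 active = inhibition above the screen-wide mean plus 3 SD, limit set per campaign, cut at about 26% in these data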
LYPLA1 inh = counter-screen for PME1 inhibitors: inhibitors of human LYPLA1. O75608. AID 2174. recombinant LYPLA1, FP-Rh probe fluorescence polarization. 320,000 tested, 0.16% active. inhibition, % at 5.9 µM;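 active = inhibition above the mean of all tested compounds plus 3 SD, set per campaign, cut at about 14% in these data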;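 note: inhibitors block serine hydrolase probe labeling of LYPLA1 so polarization falls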
Target sequence (O75608 whole entry, looked up): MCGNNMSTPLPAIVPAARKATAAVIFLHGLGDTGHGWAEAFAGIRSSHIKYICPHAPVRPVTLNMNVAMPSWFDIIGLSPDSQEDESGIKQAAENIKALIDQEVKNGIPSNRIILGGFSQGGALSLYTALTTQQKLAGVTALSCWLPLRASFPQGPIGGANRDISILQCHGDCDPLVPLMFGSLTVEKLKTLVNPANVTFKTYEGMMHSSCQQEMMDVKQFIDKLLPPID
PAD4 FP inh = inhibitors of human PAD4; 330,000 tested, 0.41% active; AID 485272; inhibition, % at 6.36 µM; Q9UM07; recombinant PAD4, RCA probe fluorescence polarization;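 active = percent inhibition above a cutoff equal to the mean of all tested compounds plus 3 SD, cut at about 15% in these data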
Fam108b inh conf = Fam108b (mouse) hydrolase inhibition, confirmation assay; shares compounds with Fam108B inh; recombinant Fam108b, FP-Rh probe fluorescence polarization; 930 tested, 44% active; AID 1978; inhibition, % at 9.51 µM;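 active = inhibition above a limit from the primary screen, the mean over all compounds plus 3 SD, cut at about 19% in these data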;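 note: inhibitors free the probe so polarization falls as inhibition rises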
Fam108b inh = inhibits mouse Fam108b in gel-based ABPP; recombinant Fam108b, fluorophosphonate probe; shares compounds with Fam108B inh; 260 tested, 44% active; inhibition, % at 20 µM; in the data active = inhibition above about 40%
GSTO1 inh conf = confirmation of human GSTO1 inhibitors; shares compounds with GSTO1 counter; recombinant GSTO1, probe fluorescence polarization; inhibition, % at 5.96 µM; 2,400 tested, 54% active;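 active = inhibition above the primary screen's cutoff, its mean inhibition plus 3 SD, cut at about 35% in these data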;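 note: loss of polarization as inhibitors block binding of rhodamine sulfonate ester activity probe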
Each line names hits and unclear results; the compound was inactive in the other large screens (follow-up assays come after a bar, where shown). Hits are enriched below; roughly 1.8% of the tested compounds scored in any of these assays.

Cc1ccc(CNC(=O)CCS(=O)(=O)Cc2ccc(C)cc2)cc1	none
Cc1ccc(NC(=O)CC2S/C(=N/N=C3/NC(=O)CS3)NC2=O)cc1 (centres undefined)	none
CCOC(=O)c1c(NC(=O)/C=C/c2ccc3c(c2)OCO3)sc(C)c1CC	Fam108B inh 82 | Fam108b inh conf inactive
COc1ccc(NC(=O)CN(C)C(=O)c2c(C)nn(Cc3ccccc3)c2C)cc1	none
Cc1cccc(C)c1NC(=O)CSc1nnc(-c2ccco2)c(-c2ccco2)n1	GSTO1 counter 58.4, Fam108B inh 26.1 | Fam108b inh conf inactive | GSTO1 inh conf 39.6
Cc1ccc(S(=O)(=O)NCCNc2ccc(Br)c(C)c2)cc1	none (no result: GSTO1 counter, PME-1 inh, Fam108B inh, LYPLA2 counter, LYPLA1 inh)
CC(=O)C1C(=O)c2c(cccc2[N+](=O)[O-])C1=Nc1ccc(S(N)(=O)=O)cc1 (centres undefined)	PME-1 inh 26, Fam108B inh 20 | Fam108b inh conf 22
Cc1c(C)n(C)c2ccc(C(=O)NCCN3CCOCC3)cc12	none
COc1ccc(-c2[nH]c(-c3cc(OC)c4c(c3)OCO4)nc2-c2ccccc2)cc1	Fam108B inh 19 | Fam108b inh conf inactive
COc1ccc(/C(C)=N/NC(=O)c2ccncc2)cc1	none
Cc1cc2nc(-c3ccc(SCc4ccc(C#N)cc4)nc3)[nH]c2cc1C	Fam108B inh 26 | Fam108b inh conf inactive
CC1CC(=O)c2c(cc3c(-c4c(O)cc(O)c5c(O)c6c(cc45)OC(C)CC6=O)c(O)cc(O)c3c2O)O1 (centres undefined)	GSTO1 counter 62.0, Fam108B inh 53.7 | Fam108b inh conf 65.9 | Fam108b inh inactive | GSTO1 inh conf 73.1
NC(=O)c1ccc(N=C2C(=O)Nc3ccc([N+](=O)[O-])cc32)cc1	GSTO1 counter 71.5, Fam108B inh 24.4 | Fam108b inh conf inactive | GSTO1 inh conf inactive
CSC1=NSC2=NC(=O)/C(=C/c3coc4ccccc4c3=O)C(=N)N12	Fam108B inh 41 | Fam108b inh conf 52 | Fam108b inh inactive
CC1(C)CC(=O)C2=C(C1)c1c(ccc3ccccc13)NC2c1cc([N+](=O)[O-])cc([N+](=O)[O-])c1O (centres undefined)	Fam108B inh 26 | Fam108b inh conf 57 | Fam108b inh 50
Nc1ccc(N)c(C(=O)O)c1	GSTO1 counter 57.0, Fam108B inh 56.9 | Fam108b inh conf 45.0 | Fam108b inh inactive | GSTO1 inh conf inactive
N#C/C(N=Nc1ccccc1O)=N\Nc1ccccc1O	GSTO1 counter 87.1, PME-1 inh 31.9, Fam108B inh 38.8 | Fam108b inh conf 39.9 | Fam108b inh inactive | GSTO1 inh conf 67.9
O=C1CCCC2=C1C(c1ccco1)Nc1ccc3ccccc3c12 (centres undefined)	GSTO1 counter 38.0, Fam108B inh 18.5 | Fam108b inh conf inactive | GSTO1 inh conf inactive
Cc1cc(C)c2nc(C)cc(Nc3ccc(C(=O)N4CCOCC4)cc3)c2c1	none
O=c1c(=Cc2cc([N+](=O)[O-])cc([N+](=O)[O-])c2O)sc2nc3ccccc3n12	none (no result: GSTO1 counter, PME-1 inh, Fam108B inh, LYPLA2 counter, LYPLA1 inh, PAD4 FP inh) | Fam108b inh inactive
O=C(NNC(=O)c1cc(Br)c(Br)s1)c1csc(N2CCOCC2)n1	none
CCN(CC)CCNC(=O)c1ccc(N2CCCCC2)c(NS(=O)(=O)c2ccc(C)cc2)c1	none
O=c1[nH][nH]c(-c2ccccc2O)c1C(C[N+](=O)[O-])c1ccccc1 (centres undefined)	none
O=[N+]([O-])c1cc(Br)c(O)c(/C=N/Nc2nnnn2-c2cccc3ccccc23)c1	PME-1 inh 48.7, Fam108B inh 39.8 | Fam108b inh conf 53.6
CC(=O)c1ccc(N2CCN(C(=O)c3ccc4ccccc4n3)CC2)cc1	none
C=CCN(C(=O)c1csnn1)C(C(=O)NC1CCCC1)c1c(F)cccc1Cl (centres undefined)	none
CC(C)(C)N1C(=O)Cc2c1nc(N)c1c(N)nc(N3CCCCC3CO)c(C#N)c21 (centres undefined)	GSTO1 counter 90.7, Fam108B inh 39.8 | Fam108b inh conf 90.5 | GSTO1 inh conf 88.3
COc1ccc(-c2[nH]n(-c3ccc([N+](=O)[O-])cc3)c(=O)c2C=NCc2ccc(F)cc2)cc1	none
CC1CCCC(C)N1C(=O)COC(=O)Cc1ccc(F)cc1 (centres undefined)	none
COc1ccc(N(CC(=O)NCc2ccc(F)cc2)C(=O)c2snc(C(N)=O)c2N)cc1OC	none
CCN1CCc2c(sc(NC(=O)Nc3ccc(Cl)c(Cl)c3)c2C(N)=O)C1	PME-1 inh 56.7, Fam108B inh 31.9 | Fam108b inh conf inactive
Cc1cc(C)nc(SCc2nnc(SCC(=O)Nc3nc(-c4ccccc4)cs3)n2C)n1	none
CC1(C(=O)OCC(=O)NNC(=O)COc2ccc(Cl)cc2)CC1(Cl)Cl (centres undefined)	none
O=S(=O)(Nc1nc2ccccc2nc1N1CCN(CCO)CC1)c1cc(F)ccc1F	none (no result: GSTO1 counter, Fam108B inh)
COc1ccc(NS(=O)(=O)c2ccc(N/N=C(\C)c3ccncc3)c([N+](=O)[O-])c2)cc1	PME-1 inh 28, Fam108B inh 23 | Fam108b inh conf inactive
O=C(NC(CSCc1ccccc1)C(=O)N/N=C/c1ccc(O)cc1O)c1ccc([N+](=O)[O-])cc1 (centres undefined)	Fam108B inh 23 | Fam108b inh conf inactive
Cc1cc(C(=O)OCC(=O)NC2(C#N)CCCCC2)c(C)o1	none (no result: GSTO1 counter, Fam108B inh)
COCC(=O)N(Cc1cc2cc(OC)ccc2[nH]c1=O)c1ccc(C)cc1	Fam108B inh 23.5 | Fam108b inh conf inactive
CCN(CC)c1ccc2c(-c3ccc(S(=O)(=O)O)cc3S(=O)(=O)[O-])c3ccc(=[N+](CC)CC)cc-3oc2c1	GSTO1 counter 197.6, PME-1 inh active, Fam108B inh 89.6 (no result: PAD4 FP inh) | Fam108b inh conf 165.5 | GSTO1 inh conf active
COc1cc(OC)c2cc(C(=O)N/N=C/c3ccccc3O)[nH]c2c1	PME-1 inh 32, Fam108B inh 29 | Fam108b inh conf inactive
COc1ccc(-c2c(-c3cc(OC)cc(OC)c3)n(C)c3ccc(-c4ccc(N(C)C)nc4)cc23)cc1	none (no result: GSTO1 counter, Fam108B inh)
Cc1cc(C(=O)O)ccc1N/C=C1\CCCC(C)C1=O (centres undefined)	none
COc1cc(/C=N/Nc2nc(-c3ccc(S(=O)(=O)N(C)C)cc3)cs2)ccc1O	PME-1 inh 28, Fam108B inh 21 | Fam108b inh conf inactive
Cc1c(O)ccc(C(Cc2ccc3ccccc3n2)=NO)c1O	none (no result: GSTO1 counter, PME-1 inh, Fam108B inh, LYPLA2 counter, LYPLA1 inh, PAD4 FP inh) | Fam108b inh inactive
O=[N+]([O-])c1cc([N+](=O)[O-])c2c(=Nc3ccccc3)n(-c3ccccc3)n(O)c2c1	GSTO1 counter 45.6, Fam108B inh 19.0 | Fam108b inh conf 26.7 | GSTO1 inh conf 62.6
COc1ccc(NC(=O)CN(C)C(=O)C23CC4CC(CC(C4)C2)C3)cc1	none
Cc1ccc(NC(=O)CN2C(=O)N/C(=C/c3cccn3-c3ccc(C(=O)O)cc3)C2=O)cc1	GSTO1 counter 37.2, Fam108B inh 43.5 | Fam108b inh conf 39.4 | Fam108b inh inactive
